Common to all, as to assay: NCI-60 one-dose screen, 48 h (100 = growth as untreated, 0 = no growth, -100 = all killed)
The subject of assay [1] is HCT-15 colon. The conditions noted are these: 10 µM unless noted.
The subject of assay [2] is HT29 colon. The note with it: 10 µM unless noted.
Assay [3] relates to SNB-19 CNS. The conditions noted are these: 10 µM unless noted.
Assay [4] relates to U251 CNS. The conditions noted are these: 10 µM unless noted.
In assay [5] the test system is PC-3 prostate. The note with it: 10 µM unless noted.
Assay [6] deals with SK-MEL-5 melanoma. The note with it: 10 µM unless noted.
Assay [7] relates to UACC-62 melanoma. The conditions noted are these: 10 µM unless noted.
Assay [8] relates to LOX IMVI melanoma. The conditions noted are these: 10 µM.
Assay [9] concerns SK-MEL-28 melanoma. The conditions noted are these: 10 µM unless noted.
Assay [10] concerns EKVX NSCLC. The conditions noted are these: 10 µM unless noted.
Assay [11] deals with SN12C renal. The note with it: 10 µM unless noted.
Assay [12] deals with UO-31 renal. The note with it: 10 µM unless noted.
Assay [13] concerns TK-10 renal. The note with it: 10 µM unless noted.
The subject of assay [14] is ACHN renal. The note with it: 10 µM unless noted.
Assay [15] concerns CAKI-1 renal. The note with it: 10 µM unless noted.
Assay [16] has as its system A498 renal. The note with it: 10 µM unless noted.
Assay [17] relates to CCRF-CEM leukemia. The conditions noted are these: 10 µM unless noted.
Assay [18] deals with MOLT-4 leukemia. The conditions noted are these: 10 µM unless noted.
Assay [19] relates to SK-MEL-2 melanoma. The note with it: 10 µM unless noted.
Assay [20] concerns SNB-75 CNS. The note with it: 10 µM unless noted.

Molecules are shown by their SMILES. About 83,000 compounds went through this panel and 20% of them were active in at least one assay; those are over-represented in the sample as a whole.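 How to read the values: 0–100, growth inhibition (40 = 60% inhibited); 0, no net growth; -100 to 0, cell death (-40 = 40% of starting cells died; -100 = all dead).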 Unmarked numbers belong to inactive results. Active and inactive are the calls of the source. The calls were made as follows: active = growth percent below 10; inactive = the rest. Where a SMILES comes first, the peptide text is derived from it. [ ]: non-standard residue; d: D form. ξ: configuration not given here. ξD = NC(CC(=O)O)C(=O)O

Turning to `CC(=O)OC1CC2CCC1(C)C2(C)C` (stereo not given), the growth in assay [1] is 98.9%; in assay [2], 96%; in assay [3], 103%; in assay [4] it was 103%; in assay [5] it was 93.2%; in assay [6], 106%. Also, the growth in assay [7] is 92.6%; in assay [8], 101%; in [9], 105%; in assay [10] it was 102%; in assay [11] it was 98.6%; in [12], 87.3%. The growth in [13] was 106%; in assay [14] it was 96.7%; in assay [15], 92.6%; in assay [16] it was 108%; in [17] it was -45% (active); in assay [18], 112%.

Turning to `O=C(Nc1ccc(Cl)c(Cl)c1)OCc1ccco1`, the growth in assay [1] is 29.7%; in assay [2], 34%; in [3], 63.3%; in assay [4], 43.1%; in [5], 54.1%; in assay [6], 30.6%. In addition, the growth is 25.5% in assay [7]; 74.1% in [9]; 28.9% in assay [19]; 56.9% in assay [10]; 48.8% in assay [11]; 36.1% in assay [12]. For the same compound, the growth in [13] is 58.2%; in assay [14] it was 32.5%; in assay [15], 25.4%; in assay [16], 71.5%; in assay [17], 39.3%; in assay [18] it was 34.1%.

Consider `O=C1C=CC(=O)N1c1cccc2c1CCCC2`, for which the growth is 98.4% in [1]; 102% in assay [2]; 85.9% in assay [20]; 98.2% in assay [4]; 98.9% in [5]; 102% in assay [6]. Moreover, the growth was 99.3% in [7]; 107% in [8]; 99.1% in assay [9]; 97.2% in assay [11]; 87.9% in assay [12]; 102% in assay [13]. Moreover, the growth was 79.3% in assay [14]; 82.3% in [15]; 96.2% in [16]; 9.65% (active) in assay [17]; 74.2% in assay [18].

`NCC(=O)NC(CC(=O)O)C(=O)O` (stereo not given) (H-Gly-[ξD]-OH): the growth was 105% in assay [1]; 98.2% in [2]; 98.6% in [20]; 103% in [4]; 86.7% in assay [5]; 101% in assay [6]. In addition, the growth is 91.4% in [7]; 103% in assay [8]; 104% in [9]; 111% in [19]; 99% in assay [11]; 97.7% in [13]. Besides, the growth in [14] is 106%; in assay [15], 89.8%; in assay [16], 105%; in assay [17], 79.3%; in assay [18], 109%.

On to `O=C(/C(Cl)=N/O)c1ccc(-c2ccccc2)cc1`, for which the growth was 94.5% in assay [1]; 80.1% in [2]; 105% in assay [3]; 96.1% in assay [4]; 98.6% in assay [5]; 98.7% in assay [6]. For the same compound, the growth in [7] is 97.9%; in assay [8], -41.5% (active); in assay [9] it was 110%; in [19], 110%; in assay [11] it was 103%; in assay [12], 57.9%. Also, the growth in assay [13] is 106%; in assay [14] it was 86.8%; in [15] it was 91.1%; in [16], 123%; in [17], 8.56% (active); in assay [18] it was 83.3%.

Consider `Clc1ccccc1C(c1ccccc1)(c1ccccc1)n1ccnc1`, for which the growth in assay [1] was 22.9%; in [2] it was 27.4%; in [3] it was 58.4%; in assay [4], 42%; in assay [5] it was 19.6%; in [6], -87% (active). In addition, the growth in assay [7] was 40.8%; in assay [8], 36%; in assay [9], 55.5%; in assay [19], 48.3%; in assay [10], 25.9%; in [11], 48.2%. Further, the growth is 12.1% in assay [12]; 32.7% in assay [14]; 20.6% in assay [15]; 58.7% in assay [16]; 21.5% in [17]; 17.3% in [18].

As for `COc1ccc2nc3cc(Cl)ccc3c(NCCCCCN3CCCCC3)c2c1`, the growth in assay [1] was -32.2% (active); in assay [2] it was -41.3% (active); in assay [3], 2.99% (active); in [4] it was -74.5% (active); in [5], -45.3% (active); in assay [6], -96.9% (active). The growth in assay [7] is -67.9% (active); in [8] it was -80.4% (active); in [9], -79.9% (active); in [19], -71.8% (active); in assay [11], 10.3%; in [12], -40.6% (active). For the same compound, the growth in assay [13] was -9.41% (active); in assay [14], -67.7% (active); in [15] it was -50.3% (active); in assay [16], 19.7%; in [17], -27.6% (active); in [18], -19.5% (active).

In the case of `Nc1ccc(Oc2ccccc2)c(Cl)c1`, the growth was 92.6% in assay [1]; 104% in assay [2]; 102% in [3]; 84.1% in [4]; 100% in [5]; 95.6% in assay [6]. Also, the growth in [7] was 107%; in assay [8] it was 103%; in assay [9] it was 106%; in assay [19], 105%; in [11], 107%; in [12] it was 72.1%. Also, the growth in [13] is 96.1%; in assay [14], 101%; in assay [15] it was 100%; in assay [16], 57.5%; in assay [17] it was 102%; in [18], 97.9%.

Take `c1ccc(-c2cc3cc4ccccc4cn3c2)cc1`: the growth in assay [1] was 100%; in assay [2], 105%; in assay [20], 89.9%; in assay [4], 82.4%; in assay [5], 78.9%; in assay [6], 80.6%. Besides, the growth in assay [8] was 86%; in [9], 98.5%; in assay [19], 90.1%; in [10] it was 85.3%; in assay [11], 87.6%; in assay [12], 60.9%. Also, the growth is 101% in assay [13]; 89.6% in [14]; 84.7% in assay [15]; 96.3% in assay [16]; 90.2% in [17]; 83.2% in assay [18].

The values above are taken from PubChem BioAssay (NCI).
